# Shown are actives, neighbours in structure and some others; about 7.4% of the full set was active somewhere.
# Rab9 promoter act = Rab9 promoter activation | Potency, µM (doses to about 9.22 µM), without a hit: top-dose activation, negative = inhibition, actives largely listed as activators | actives 2.8% (n = 320,000) | Huh7 Rab9 promoter-luciferase reporter, luminescence, 24 h; also: % of control where 0% means no effect; nearly all actives have a fitted effect of over 60% in size
#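 Huh7 cells stably carrying a Rab9 promoter-luciferase reporter, 1500 cells per well in OP-MEM I with 10% FBS, treated with compound 24 hours at 37C. Luciferase activity read by luminescence after 10 minutes with Amplite reagent.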
# FLuc modulator = firefly luciferase modulation, counter-screen for miR-21 project | purified FLuc, Km substrates, luminescence inhibition | P08659 | actives 6.9% (n = 360,000) | Potency, µM (doses to about 57.5 µM), for the others: at the highest dose activity change, negative = inhibition, hits mostly inhibitors;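 also: plate controls were vehicle for no effect and reference inhibitor for full effect; nearly all actives have a fitted effect of over 55% in size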
# Target sequence (P08659 whole entry, looked up): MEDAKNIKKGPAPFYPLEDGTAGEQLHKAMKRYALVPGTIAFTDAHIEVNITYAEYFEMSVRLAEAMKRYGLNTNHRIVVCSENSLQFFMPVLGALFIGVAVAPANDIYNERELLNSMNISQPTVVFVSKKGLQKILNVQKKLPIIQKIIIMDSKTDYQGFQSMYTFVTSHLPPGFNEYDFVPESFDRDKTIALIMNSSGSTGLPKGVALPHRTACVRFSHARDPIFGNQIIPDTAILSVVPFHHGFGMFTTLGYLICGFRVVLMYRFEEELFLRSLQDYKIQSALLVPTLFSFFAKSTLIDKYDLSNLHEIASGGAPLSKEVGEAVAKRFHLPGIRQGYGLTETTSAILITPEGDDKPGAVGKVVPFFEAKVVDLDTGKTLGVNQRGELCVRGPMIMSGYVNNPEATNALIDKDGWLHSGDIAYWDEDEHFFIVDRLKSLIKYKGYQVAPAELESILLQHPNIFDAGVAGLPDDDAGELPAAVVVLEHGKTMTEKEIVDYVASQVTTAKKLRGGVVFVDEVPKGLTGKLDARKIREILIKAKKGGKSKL
#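 Purified P. pyralis luciferase (10nM final) with 10uM D-luciferin and 10uM ATP (Km levels) in 50mM Tris acetate pH 7.5, 10mM Mg acetate, 0.01% Tween-20, 0.05% BSA; qHTS 6-point titration, ~60 µM downward; luminescence read.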
# SMN2 splice up = increases expression of the SMN2 splice variant; AID 1458; Potency, µM (series often up to 46.1 µM), inactives show at the highest dose activity change, positive = activation, most hits filed as activators; HEK293 SMN2-luciferase splicing reporter, luminescence, 30-36 h; actives 2.8% (n = 210,000); also: % of control where 0% means no effect; nearly all actives have a fitted effect of over 55% in size
#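 HEK293 cells carry an SMN2 minigene-luciferase reporter in which exon 7 inclusion puts luciferase in frame. Cells were seeded at 2000 cells/well, attached for 10-12 hours, then exposed to compounds for 30-36 hours at 37C before ONE-Glo luminescence.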
# ELG1 genotoxic = induces genotoxicity in HEK293T cells with luciferase-tagged ELG1; HEK293T ELG1-luciferase reporter, luminescence, 16 h; Potency, µM (titrated, usually from 46 µM), without a hit: at the top dose activity change, positive = activation, usual class: activators; actives 1.3% (n = 330,000); AID 504466; also: % of control where 0% means no effect; nearly all actives have a fitted effect of over 60% in size
#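 Cells (2,000/well) expressing the ELG1-luciferase fusion are dosed by pin tool and kept 16 hr at 37 °C, 5% CO2. Signal comes from ONE-Glo luciferase reagent after 30 min at room temperature.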
# NPC1 prom act = NPC1 promoter activation. Huh7 NPC1 promoter luciferase reporter, 24 h. Potency, µM (series often up to 9.22 µM), without a hit: at the top dose activation, hits mostly activators. actives 2.4% (n = 320,000); also: % of control where 0% means no effect; nearly all actives have a fitted effect of over 60% in size
#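 Huh7 cells stably carrying NPC1 promoter–luciferase, plated in Opti-MEM with 10% FBS for 2 h, were exposed to compound in DMSO for 24 h at 37 °C; luciferase reagent was added for 10 min and luminescence read.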
# The depositor's hits bear a star; ? = inconclusive; / = no result given; [ ] = another dose, or the depositor's remark. Calls follow the shape of the dose curve; as a rule, active = well fitted curve in the direction sought with a large enough effect; inconclusive = small, poorly fitted or top-dose-only effect, or another doubt; inactive = no such curve, though single readings can be large; an effect the other way counts as inactive or inconclusive. Potency is read from the fitted curve at half-maximal effect.
SMILES,Rab9 promoter act,FLuc modulator,SMN2 splice up,ELG1 genotoxic,NPC1 prom act
CCn1c2ccccc2c2nc3cc(OC)c(OC)cc3nc21,15%,8.5µM*,/,-2%,-2%
Cc1ccc(NC(=O)CCCC2CCCCC2)c(O)c1,?,8.5µM*,/,?,?
O=C1/C(=C\c2ccco2)CCC/C1=C\c1ccco1,3.2µM*,4.8µM*,18µM*,15µM*,4µM*
CSc1ncc(-c2ccc(Cl)cc2)[nH]1,3.2µM*,9.5µM*,/,?,3.2µM*
Cc1ccccc1NC(=O)C(Cc1ccccc1)N1Cc2ccccc2C1=O (configuration not stated),/,4%,/,/,/
Cc1cc(O)c(C(=O)/C=C/c2ccc(C(C)C)cc2)c(=O)o1,2.8µM*,3.4µM*,/,?,?
Cc1ccc(NC(=O)c2ccc3c(c2)CCN3S(C)(=O)=O)cc1C,4µM*,15µM*,/,9%,2.5µM*
NC(=O)c1c(NC(=O)c2ccccc2F)sc2c1CCCC2,0.89µM*,1.9µM*,/,?,1.6µM*
COc1ccc2nc(-c3ccccc3)[nH]c2c1,1.6µM*,2.1µM*,6.3µM*,1.3µM*,2.8µM*
CNC(=S)Nc1cccc(C(=O)O)c1,-2%,-6%,9%,-2%,0%
CC/C=C\C/C=C\C/C=C\C/C=C\C/C=C\C/C=C\CCC(=O)O[C@H](COCCCCCCCCCCCCCCCC)COP(=O)([O-])OCC[N+](C)(C)C,/,/,0%,/,/
CCOc1cccc(C(=O)Nc2cc(C)c(O)c(-c3nc4ncccc4o3)c2)c1,/,?,6%,/,/
CN1CCN(C(=O)c2ccc(COc3cc(Cl)ccc3Cl)o2)CC1,-4%,-3%,/,6%,-1%
N#Cc1cnc2sc3ccccc3n2c1=N,?,24µM*,17%,14µM*,24%
Cc1c(C)n(CCO)c2ncnc(Nc3ccc(F)cc3)c12,?,19µM*,/,?,25%
O=C(Nc1ccccc1)Nc1cccc(Cl)c1Cl,16%,11µM*,-22%,14%,21%
COc1ccc(-n2cc(-c3ccccc3)nc2SCC(=O)Nc2ccccc2)cc1Cl,/,2%,/,/,/
COc1ccc(NC(=O)CSc2nnc(-c3cccc(O)c3)o2)cc1,-4%,2%,/,4%,1%
O=c1c2ccccc2n(Cc2c(F)cccc2Cl)c(=O)n1CCc1ccccc1,/,-11%,-1%,/,/
CCOc1ccccc1NC(=O)Nc1nnc(N2CCCC(C)C2)s1 (configuration not stated),/,-13%,/,/,/
Oc1ccc(-c2csc(-c3c[nH]c4ccccc34)n2)c(O)c1,?,11µM*,?,?,3.5µM*
O=C(Nc1ccccc1-c1ccccc1)C12CC3CC(CC(C3)C1)C2,4%,?,-20%,3%,3%
COc1ccccc1-c1nc(-c2ccc(Br)o2)no1,0.89µM*,1.9µM*,?,?,3.5µM*
Cn1c(=N)n(CC(=O)c2cccs2)c2ccccc21,24%,11µM*,?,?,20%
COc1ccc(/C=C/C(=O)c2ccc[nH]2)cc1OC,3.2µM*,12µM*,?,21µM*,?
SMILES,Rab9 promoter act,FLuc modulator,SMN2 splice up,ELG1 genotoxic,NPC1 prom act
COC(=O)[C@@H]1CCCN1C(=O)CCc1nnc(CCC2CCCCC2)o1,?,19µM*,?,?,28%
Cc1ccc(N=C2C(=O)Nc3ccccc32)cc1,-1%,?,/,-3%,3%
CCOc1ccc(-c2cccc(NS(=O)(=O)c3ccccc3[N+](=O)[O-])c2)nn1,1%,3%,/,-1%,13%
O=c1c2ccccc2ncn1-c1ccc2c(c1)OCCO2,2.8µM*,?,2%,?,?
O=C(C[n+]1cc(-c2ccccc2)n2c1CCC2)N1c2ccccc2Sc2ccccc21,-1%,2%,-18%,-6%,-2%
Cc1c2cnn(-c3ccccc3)c(=O)c2c(C)n1C(C)C(=O)NCc1cccc(Br)c1 (configuration not stated),/,-7%,-31%,/,/
CC1CC(C)CN(C(=S)Nc2ccc(SC(F)F)cc2)C1 (configuration not stated),-3%,?,16%,-3%,-5%
Cc1ccc(/C=C2\OC(=O)c3ccccc32)cc1,0%,1.1µM*,?,?,-2%
CSc1ccccc1NC(=O)Nc1cccc(Cl)c1C,1%,-2%,-46%,19%,-2%
Cn1cnnc1SCC(=O)c1ccc2c(c1)CCCC2,23%,19µM*,5%,?,14%
COc1ccc(-c2nc(Cn3c(SCc4ccccc4F)nc4ccncc43)c(C)o2)cc1,12%,-14%,-13%,?,4%
COc1ccccc1/C=C/C=N/Nc1cccc(C(=O)O)c1,0.13µM*,0.54µM*,/,0.65µM*,0.11µM*
CC1CCN(c2cc3c(cc2F)c(=O)c(S(=O)(=O)c2ccc(Cl)cc2)cn3C)CC1,/,-5%,/,/,/
S=c1[nH]nc(-c2ccc3ccccc3n2)o1,-2%,?,-19%,11%,-1%
COC(=O)Cn1nnc(-c2cccc(OC)c2)n1,-4%,27µM*,-11%,0%,-6%
O=C(CCN1CCCCC1)N1CCc2c([nH]c3ccccc23)[C@H]1c1cccnc1,/,/,-2%[9.22 µM],/,/
COc1ccc(NC(=O)CSc2nnc(NC(=O)c3ccccc3C(=O)O)s2)cc1,-5%,27µM*,/,-2%,-1%
CCOC(=O)C1OC1C(=O)NC(CC(C)C)C(=O)NCCC(C)C (configuration not stated),/,/,-11%,/,/
Fc1cccc(Cc2noc(CN3CCCCC3c3ccccn3)n2)c1 (configuration not stated),?,24µM*,/,?,?
Cc1nc(NCc2ccccc2)c2nc(-c3ccccc3)n(CCN3CCCC3)c2n1,/,/,3%,/,/
Cc1onc(-c2ccccc2)c1C(=O)Nc1nc(-c2ccccc2)cs1,?,19µM*,?,?,12%
CC(C)c1ccc(OCC(=O)Nc2ccc(OC(F)(F)F)cc2)cc1,-1%,1%,/,-1%,1%
O=C(O)c1ccccc1CSc1nc2ccccc2[nH]1,?,11µM*,/,?,?
COc1ccc(CNC(=O)c2cc(Nc3ccccc3C)nc3ccccc23)cc1,/,?,-3%,/,/
